From the supplement of paper PMC12350171
Where a name gives a salt, the structure may show the parent alone.

Tested on: Yersinia pseudotuberculosis
Test: growth AUC normalised to DMSO control (fraction of control); higher = less growth inhibition, active = hit call of the paper
Settings: 20 µM
Outline: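 Pathogens were passaged twice under anaerobic conditions, then inoculated into pre-reduced mGAM plates at a starting OD578 of 0.01, with compound at 20 μM and 1% DMSO, and sealed with breathable membranes. For Haemophilus parainfluenzae, the medium was supplemented with hemin and NAD. OD578 was read every hour for 24 h in three biological replicates. Growth-curve AUC was calculated by the trapezoidal rule up to the exponential-to-stationary transition and normalised to DMSO controls on the same plate.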

| SMILES | growth AUC normalised to DMSO control |
| --- | --- |
| CC(=O)OCC(=O)[C@@]12N=C(C)O[C@@H]1C[C@H]1[C@@H]3CCC4=CC(=O)C=C[C@]4(C)[C@H]3[C@@H](O)C[C@@]12C [Deflazacort] | 0.999 (inactive) |
| C[C@H](CCC(=O)O)[C@H]1CC[C@H]2[C@@H]3[C@@H](O)C[C@@H]4C[C@H](O)CC[C@]4(C)[C@H]3CC[C@]12C [Urosiol] | 1.01 (inactive) |
| CCc1c2c(nc3ccc(OC(=O)N4CCC(N5CCCCC5)CC4)cc13)-c1cc3c(c(=O)n1C2)COC(=O)[C@]3(O)CC [Irinotecan hydrochloride trihydrate] | 0.998 (inactive) |
| Cc1ccc(S(=O)(=O)NC(=O)NN2CC3CCCC3C2)cc1 (stereo not given) [Gliclazide] | 0.987 (inactive) |
| CC(C(=O)O)c1ccc2c(c1)Cc1cccnc1O2 (stereo not given) [Pranoprofen] | 1.01 (inactive) |
| CC(=O)OCC(=O)[C@@]1(OC(C)=O)[C@@H](C)C[C@H]2[C@@H]3C[C@H](F)C4=CC(=O)C=C[C@]4(C)[C@@]3(F)[C@@H](O)C[C@@]21C [Diflorasone Diacetate] | 1.01 (inactive) |
| COc1ccc2c3c1O[C@H]1C[C@@H](O)C=C[C@@]31CCN(C)C2 [Galanthamine hydrobromide] | 1.02 (inactive) |
| CCN1CCCC1CNC(=O)c1cc(S(N)(=O)=O)ccc1OC (stereo not given) [Sulpiride] | 1.02 (inactive) |
| NS(=O)(=O)c1cc2c(cc1Cl)NC(CC1CCCC1)NS2(=O)=O (stereo not given) [Cyclopenthiazide] | 0.971 (inactive) |
| CN1CCN(C(c2ccccc2)c2ccc(Cl)cc2)CC1 (stereo not given) [Chlorcyclizine hydrochloride] | 0.984 (inactive) |

Tested on: P. vulgatus RND KO;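 also: active when median AUC fell below 0.1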
Test: growth AUC normalised to DMSO control (median) (fraction of control); higher = less growth inhibition, active = hit call of the paper
Settings: 20 µM
Outline: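 Strains were passaged twice overnight without oxygen, then grown in mGAM in 96-well plates with each approved-drug library compound at 20 μM and 1% DMSO, starting at OD578 0.01. OD578 was read hourly for 24 h inside an anaerobic incubator. Curves were truncated at entry into stationary phase, and the trapezoidal-rule area under the curve was normalised to same-plate vehicle wells. The value is the median across three biological replicates.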

| SMILES | growth AUC normalised to DMSO control |
| --- | --- |
| O=C(NCC(O)CO)c1c(I)c(C(=O)NCC(O)CO)c(I)c(N(CCO)C(=O)CO)c1I (stereo not given) [Ioversol] | 1.03 (inactive) |
| CC(=O)CCCCn1c(=O)c2c(ncn2C)n(C)c1=O [Pentoxifylline] | 0.983 (inactive) |
| COC(=O)Nc1nc2cc(C(=O)c3ccc(F)cc3)ccc2[nH]1 [Flubendazol] | 1.04 (inactive) |
| CC(=O)N(CC(O)CO)c1c(I)c(C(=O)NCC(O)CO)c(I)c(C(=O)NCC(O)CO)c1I (stereo not given) [Iohexol] | 1.01 (inactive) |
| O=C(Nc1cccc2c(=O)cc(-c3nnn[nH]3)oc12)c1ccc(OCCCCc2ccccc2)cc1 [Pranlukast] | 0.968 (inactive) |
| Cc1cccc(C)c1NC(=O)C1CCCCN1C (stereo not given) [Mepivacaine hydrochloride] | 1.06 (inactive) |
| CCn1cc(C(=O)O)c(=O)c2cnc(N3CCCC3)nc21 [Piromidic acid] | 1.06 (inactive) |
| C[C@H](CCC(=O)O)[C@H]1CC[C@H]2[C@@H]3CC[C@@H]4C[C@H](O)CC[C@]4(C)[C@H]3CC[C@]12C [Lithocholic acid] | 1.01 (inactive) |
| CS(=O)(=O)c1ccc([C@@H](O)[C@@H](CO)NC(=O)C(Cl)Cl)cc1 [Thiamphenicol] | 0.0183 (active) |
| COC(=O)C1=C(C)NC(C)=C(C(=O)OC(C)C)C1c1cccc2nonc12 (stereo not given) [Isradipine] | 1.02 (inactive) |
| NS(=O)(=O)c1cc2c(cc1C(F)(F)F)NCNS2(=O)=O [Hydroflumethiazide] | 1.02 (inactive) |
| CN(C)CCN(Cc1cccs1)c1ccccn1 [Methapyrilene hydrochloride] | 1.01 (inactive) |
| C[C@]12CC[C@@H]3c4ccc(OS(=O)(=O)O)cc4CC[C@H]3[C@@H]1CCC2=O [Estropipate piperazine salt] | 0.987 (inactive) |
| CN(CCCCCCCCCCN(C)C(=O)Oc1cccc([N+](C)(C)C)c1)C(=O)Oc1cccc([N+](C)(C)C)c1 [Demecarium bromide] | 0.944 (inactive) |
| O=C(OCC(O)CO)c1ccccc1Nc1ccnc2cc(Cl)ccc12 (stereo not given) [Glafenine hydrochloride] | 1.01 (inactive) |
| NC(=O)c1cnccn1 [Pyrazinamide] | 0.992 (inactive) |
| COCCOC(=O)C1=C(C)NC(C)=C(C(=O)OC(C)C)C1c1cccc([N+](=O)[O-])c1 (stereo not given) [Nimodipine] | 1.02 (inactive) |
| Cn1c(=O)c2c(ncn2CCO)n(C)c1=O [Etofylline] | 0.998 (inactive) |
| CCN(CCCc1ccccc1)CCCc1ccccc1 [Alverine citrate salt] | 1.02 (inactive) |
| N=C(N)NC(=O)c1nc(Cl)c(N)nc1N [Amiloride hydrochloride dihydrate] | 1.03 (inactive) |

| SMILES | growth AUC normalised to DMSO control |
| --- | --- |
| CC(=C(CCO)SSCC1CCCO1)N(C=O)Cc1cnc(C)nc1N (stereo in doubt) [Fursultiamine hydrochloride] | 1.02 (inactive) |
| CC(=O)N[C@@H](CC(C)C)C(=O)O [N-Acetyl-L-leucine] | 0.99 (inactive) |
| OCCN1CCN(CCCN2c3ccccc3C=Cc3ccccc32)CC1 [Opipramol dihydrochloride] | 1.01 (inactive) |
| CC1(C)[C@@H](OC(=O)CCC(=O)O)CC[C@]2(C)[C@H]3C(=O)C=C4[C@@H]5C[C@@](C)(C(=O)O)CC[C@]5(C)CC[C@@]4(C)[C@]3(C)CC[C@@H]12 [Carbenoxolone disodium salt] | 0.967 (inactive) |
| CC(=O)O[C@]1(C(C)=O)CC[C@H]2[C@@H]3C=C(C)C4=CC(=O)CC[C@@H]4[C@H]3CC[C@@]21C [Nomegestrol acetate] | 0.963 (inactive) |
| Cc1ccccc1N1C(=O)c2cc(S(N)(=O)=O)c(Cl)cc2NC1C (stereo not given) [Metolazone] | 0.99 (inactive) |
| CCCOc1ccc(C(=O)OCCN(CC)CC)cc1N [Proparacaine hydrochloride] | 1.03 (inactive) |
| CN(N=O)C(=O)N[C@H]1C(O)O[C@H](CO)[C@@H](O)[C@@H]1O (mixture of isomers) [Streptozotocin] | 0.0955 (active) |
| CC(C[N+](C)(C)C)OC(N)=O (stereo not given) [Bethanechol chloride] | 0.982 (inactive) |
| CN(C)CCOC(c1ccccc1)c1ccccc1.Cn1c(=O)c2[nH]c(Cl)nc2n(C)c1=O [Dimenhydrinate] | 1.01 (inactive) |
| CC(=O)OCC(=O)[C@@]12N=C(C)O[C@@H]1C[C@H]1[C@@H]3CCC4=CC(=O)C=C[C@]4(C)[C@H]3[C@@H](O)C[C@@]12C [Deflazacort] | 0.999 (inactive) |
| C[C@H](CCC(=O)O)[C@H]1CC[C@H]2[C@@H]3[C@@H](O)C[C@@H]4C[C@H](O)CC[C@]4(C)[C@H]3CC[C@]12C [Urosiol] | 1.02 (inactive) |
| CCc1c2c(nc3ccc(OC(=O)N4CCC(N5CCCCC5)CC4)cc13)-c1cc3c(c(=O)n1C2)COC(=O)[C@]3(O)CC [Irinotecan hydrochloride trihydrate] | 1 (inactive) |
| Cc1ccc(S(=O)(=O)NC(=O)NN2CC3CCCC3C2)cc1 (stereo not given) [Gliclazide] | 0.999 (inactive) |
| CC(C(=O)O)c1ccc2c(c1)Cc1cccnc1O2 (stereo not given) [Pranoprofen] | 1.04 (inactive) |
| CC(=O)OCC(=O)[C@@]1(OC(C)=O)[C@@H](C)C[C@H]2[C@@H]3C[C@H](F)C4=CC(=O)C=C[C@]4(C)[C@@]3(F)[C@@H](O)C[C@@]21C [Diflorasone Diacetate] | 1 (inactive) |
| COc1ccc2c3c1O[C@H]1C[C@@H](O)C=C[C@@]31CCN(C)C2 [Galanthamine hydrobromide] | 0.998 (inactive) |
| CCN1CCCC1CNC(=O)c1cc(S(N)(=O)=O)ccc1OC (stereo not given) [Sulpiride] | 0.992 (inactive) |
| NS(=O)(=O)c1cc2c(cc1Cl)NC(CC1CCCC1)NS2(=O)=O (stereo not given) [Cyclopenthiazide] | 0.978 (inactive) |
| CN1CCN(C(c2ccccc2)c2ccc(Cl)cc2)CC1 (stereo not given) [Chlorcyclizine hydrochloride] | 0.987 (inactive) |
